Some targets named below: ZBTB39; ZBTB5; ZBTB24; ZBTB8A; ZDHHC6; ZMAT2; ZHX1; ZIC5; ZKSCAN4; ZMAT5.
What all share (test): pooled miR-30 sensor sort-seq; sequence = guide strand
Conditions in all cases: shRNA
Also: reference of the scale not given here.

In the assay with ZBTB39, TTGCTTGTGAAACAGCCCGGGG yielded a sensor-assay potency score (higher = more potent) of -1.25.
TTCAACACTAGCAAAAACCTGT: in the assay with ZBTB39, the sensor-assay potency score (higher = more potent) is -0.0406.
In the assay with ZBTB5, TTAAGTAATGTTTACATGCCTT had a sensor-assay potency score (higher = more potent) of -0.579.
Take TTAAGTTTGACGGATCTCCAAA: the sensor-assay potency score (higher = more potent) with ZBTB24 is -1.
For the sequence TAAAAGTCTTACATACACTTAT, in the assay with ZBTB8A, the sensor-assay potency score (higher = more potent) was -0.256.
Sequence TTGACTTATAATGAGTAACTTC came in with a sensor-assay potency score (higher = more potent) with ZBTB8A of -0.468.
On the same count and under the same terms, as for TTTTTAATGGACTCTTTCCTTG, the figure is -0.893; as for TTTCTTTCTCACTAATGTCTAA, -0.493.
For the sequence TTAAGTACACAGACCACCCAGC, in the assay with ZBTB39, the sensor-assay potency score (higher = more potent) was -0.108.
Regarding TTTAGCTGTCTGTTCTGGCTGA, the sensor-assay potency score (higher = more potent) with ZBTB24 stood at 0.857.
Regarding TTTTGCATCACTATACAGGGAT, the sensor-assay potency score (higher = more potent) in the assay with ZBTB5 was 0.397.
Turning to TTAATCTCACAAGACACTGGTC, the sensor-assay potency score (higher = more potent) in the assay with ZBTB5 was -0.0713.
As to TAGAACTTTCTTGCACACCTGG, the sensor-assay potency score (higher = more potent) in the assay with ZBTB39 is -0.103.
Same read-out and setting: as for AAGTCCACCACATAGGTCCTGG, the figure is -0.52; as for TAAAGAAACATCAAAATCGAGT, -0.558.
As to ATCAAAACTAGTCTCAACCTGA, the sensor-assay potency score (higher = more potent) in the assay with ZBTB5 amounted to 0.322.
The same measure, in the same setting: to TACTTGATTACTTCTATGCTAT belongs 0.0849.
The sequence TATTATGCTAGAGACAATCTGG displayed a sensor-assay potency score (higher = more potent) with ZBTB39 of 0.145.
TAAATCTTTTTCCACAAGCTTG: the sensor-assay potency score (higher = more potent) with ZBTB8A was -1.26.
For TTTGGTTAATCTGTCGTCGAAA, the sensor-assay potency score (higher = more potent) with ZBTB5 is -0.689.
As to TACACTTATGACATCAGTCATC, the sensor-assay potency score (higher = more potent) in the assay with ZBTB8A is -0.715.
TTGATAGAACTTTATGATCTGT: the sensor-assay potency score (higher = more potent) with ZBTB5 came out at 0.242.
TTGAGAAGTATTCACTACTGGC had a sensor-assay potency score (higher = more potent) with ZBTB24 of 0.328.
TAGGTTATTTGTGACTTCCAAA showed a sensor-assay potency score (higher = more potent) with ZBTB5 of -1.29.
Same read-out and setting: to TACAATGACACAATCACAGAGC belongs 0.0287.
Consider TTAGACATCTACTATTTGGGGA, for which the sensor-assay potency score (higher = more potent) with ZBTB39 came out at 0.801.
In turn, TTGTTGAGTATTCTTCTGGGAG displayed a sensor-assay potency score (higher = more potent) with ZBTB8A of -0.386.
Turning to TTCAGCATCAATCTGTGCTTGT, in the assay with ZBTB8A, the sensor-assay potency score (higher = more potent) was found to be 0.622.
TTAAACACAACACAGAACAGAA gave a sensor-assay potency score (higher = more potent) in the assay with ZBTB39 of -0.952.
Sequence TAGTGTTTCAAGCAAAACCATT had a sensor-assay potency score (higher = more potent) with ZBTB39 of -1.46.
For TGCACTTTGACAGAACATCTGC, the sensor-assay potency score (higher = more potent) with ZBTB5 is -0.0496.
The sequence TAAGCAGACACCAACATCCCTG displayed a sensor-assay potency score (higher = more potent) in the assay with ZBTB39 of -0.047.
In the assay with ZBTB8A, TAAAGTAGCCGCTACTAGCGAA registered a sensor-assay potency score (higher = more potent) of -0.929.
In the case of ATTTTGTCTCCATATAACCAGT, the sensor-assay potency score (higher = more potent) with ZDHHC6 was -1.42.
Sequence TTTTCTAGGGAACCAACCCCTT displayed a sensor-assay potency score (higher = more potent) in the assay with ZDHHC6 of -1.12.
In turn, TTTCTTGTACGCTTTGGCCTTT gave a sensor-assay potency score (higher = more potent) in the assay with ZMAT2 of -0.519.
Turning to TAACTATGTCTGTTCTAGCAAG, the sensor-assay potency score (higher = more potent) in the assay with ZHX1 was -1.35.
ATGAGTACGCTTGTGGATCTTG yielded a sensor-assay potency score (higher = more potent) with ZIC5 of -0.744.
TTCTGCTTTCTTTGTAACCTGC: the sensor-assay potency score (higher = more potent) with ZKSCAN4 was -0.00454.
Still for that read-out and setting: as for TTCCACAGTCTTCACATTCATA, the figure is -1.13; as for TTTATCACCATGAATCCTCTGA, 0.54.
In the case of TGTATGAGTACGCTTGTGGATC, in the assay with ZIC5, the sensor-assay potency score (higher = more potent) was -1.35.
In turn, TTCTTCTTCTCTGTAAACCAAG had a sensor-assay potency score (higher = more potent) with ZHX1 of -1.18.
In the assay with ZIC5, TTTGTCACAGCCTCGAATCTTG showed a sensor-assay potency score (higher = more potent) of -0.0738.
In the assay with ZMAT2, TTTATTGGGAACTCAGGTGGGC displayed a sensor-assay potency score (higher = more potent) of 0.402.
Regarding TTCTCTTTCTTGTACGCTTTGG, in the assay with ZMAT2, the sensor-assay potency score (higher = more potent) was -0.566.
TGAGCTGTGACTGAAGACCTTA: in the assay with ZKSCAN4, the sensor-assay potency score (higher = more potent) stood at 0.0781.
In the case of TTCCTCAAAATCATAATCCTTC, in the assay with ZMAT2, the sensor-assay potency score (higher = more potent) amounted to 0.481.
In the assay with ZHX1, TTAAACTGAACATTTCTTCTAC had a sensor-assay potency score (higher = more potent) of 0.706.
For the sequence TACCTCTGCAATCTGTGCCCTC, in the assay with ZMAT2, the sensor-assay potency score (higher = more potent) is -0.418.
Turning to TGAACTTTGAGCAAAACTCTTT, the sensor-assay potency score (higher = more potent) in the assay with ZKSCAN4 is -0.0856.
Consider TGTCATATTCTGAAGCGGCTGG, for which, in the assay with ZIC5, the sensor-assay potency score (higher = more potent) is 0.253.
Same read-out and setting: as for TTGAGGTTGGTCACCTGAGGGG, the figure is -0.565.
As for TTCTTGTTGACCTCAAAACGTT, the sensor-assay potency score (higher = more potent) in the assay with ZMAT2 was -0.905.
Regarding TTTACTGATAGATATTCCCGAA, the sensor-assay potency score (higher = more potent) with ZHX1 is -0.468.
The sequence TTCATGCTTGAACAGAGCCTTC had a sensor-assay potency score (higher = more potent) with ZKSCAN4 of -1.41.
As for AACCTGGAGAACTCTATCGTGT, in the assay with ZKSCAN4, the sensor-assay potency score (higher = more potent) was -0.756.
For the sequence ATCTCGGAACATGTCGTACCAG, the sensor-assay potency score (higher = more potent) with ZMAT5 is -1.24.
In the assay with ZIC5, TAGTAGGGCTTGTCACTGGTGT showed a sensor-assay potency score (higher = more potent) of -0.153.
The same measure, in the same setting: as for TTGGTGGTGGTGTAGCCCGAGA, the figure is -1.57.
